# Bioassay records deposited in PubChem by National Center for Advancing Translational Sciences (NCATS).
# TrxR1 inh: qHTS Assay for Inhibitors of Mammalian Selenoprotein Thioredoxin Reductase 1 (TrxR1): qHTS; 1% of 390,000 active; recombinant rTrxR1, NADPH fluorescence consumption, selenite substrate; Potency, µM (doses to about 114 µM), for the others: at the top dose activity change, negative = inhibition, most hits filed as inhibitors; Thioredoxin reductase 1, cytoplasmic (Rattus norvegicus), O89049; AID 588453, 2011; also: potency is read from the fitted curve at half-maximal effect; nearly all actives have a fitted effect of over 65% in size
# Target sequence (O89049 whole entry, looked up): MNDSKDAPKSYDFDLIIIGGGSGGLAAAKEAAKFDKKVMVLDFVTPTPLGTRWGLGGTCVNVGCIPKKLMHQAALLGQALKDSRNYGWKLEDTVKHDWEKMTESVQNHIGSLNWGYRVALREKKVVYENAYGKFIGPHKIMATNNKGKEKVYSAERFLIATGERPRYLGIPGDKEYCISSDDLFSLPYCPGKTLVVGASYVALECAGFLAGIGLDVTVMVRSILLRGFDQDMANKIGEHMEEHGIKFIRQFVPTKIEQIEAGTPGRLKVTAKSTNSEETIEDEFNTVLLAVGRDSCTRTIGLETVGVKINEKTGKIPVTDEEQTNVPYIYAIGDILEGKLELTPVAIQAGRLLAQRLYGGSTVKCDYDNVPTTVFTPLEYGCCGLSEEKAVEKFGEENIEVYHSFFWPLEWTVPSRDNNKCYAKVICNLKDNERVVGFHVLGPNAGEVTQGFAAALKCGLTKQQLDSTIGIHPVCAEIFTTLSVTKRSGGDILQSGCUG
#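 Rat TrxR1 (90 nM in the dispensed reagent) was pre-reduced with 400 uM NADPH for 5 min at room temperature, then incubated with compound for 15 min. After 400 uM selenite was added, NADPH fluorescence (Ex 340/Em 450 nm) was followed for 8 min.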
# GALK inhibitor: qHTS Assay for Inhibitors of Human Galactokinase (GALK) | Purified GALK, Kinase-Glo residual ATP luminescence | 0.007% of 270,000 active | Potency, µM (top dose mostly 57.5 µM), for inactives: at the highest dose activity change, negative = inhibition, actives largely listed as inhibitors | AID 1868, 2009; also: potency is read from the fitted curve at half-maximal effect
#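 Luminescence from leftover ATP (Ultra-Glo luciferase/luciferin) served as read-out after a 1 h room-temperature reaction of 5 nM GALK with 35 uM ATP and 100 uM galactose.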
# GCN5L2 inh: qHTS Assay for Inhibitors of GCN5L2. Histone acetyltransferase KAT2A (Homo sapiens), Q92830. GCN5L2 HAT assay, ThioGlo1 CoA-SH fluorescence. Potency, µM (series often up to 58.9 µM), inactives show at the top dose activity change, negative = inhibition, usual class: inhibitors. 0.21% of 390,000 active. AID 504327, 2011; also: potency is read from the fitted curve at half-maximal effect
#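 Fluorescence readout, Ex340nm/Em540nm: ThioGlo1 (50uM final) reacts with free CoA thiol released as 20nM GCN5L2 acetylates H3(1-25) peptide (75uM) using acetyl-CoA (70uM). Compound and enzyme sat 15 min beforehand; 20 min room-temperature reaction.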
# Giardia killer: Small Molecules that selectively kill Giardia lamblia: qHTS. Giardia lamblia trophozoite viability. activity change, % at 7.66 µM, hits read low. 0.15% of 340,000 active. AID 540267, 2011; in the data active = activity change below about -80%; inconclusive = between about -30% and that limit;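 also: parasites exposed to compound for two days anaerobically before the ATP read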
#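 Each well holds 100 Giardia trophozoites and compound. After two days (48 hrs) at 37 deg C in anaerobic conditions, ATP is quantified by luminescence.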
# TrxR1 substrate: qHTS Assay for Substrates of Mammalian Selenoprotein Thioredoxin Reductase 1 (TrxR1): qHTS; Thioredoxin reductase 1, cytoplasmic (Rattus norvegicus), O89049; purified TrxR1 substrate turnover, NADPH consumption readout; Potency, µM (series often up to 114 µM), inactives show at the top dose activity change, negative = substrate turnover; 0.01% of 390,000 active; also: potency is read from the fitted curve at half-maximal effect; nearly all actives have a fitted effect of over 50% in size
#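 Rat TrxR1, dispensed at 90 nM, was prereduced with 400 uM NADPH (final) for 5 min at ~22 deg C, then incubated with compound 15 min before 400 uM selenite. A first-read NADPH fluorescence drop versus no-compound background flagged substrates.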
# Pin1 inhibitor: qHTS Assay to Find Inhibitors of Pin1; Potency, µM (top dose mostly 115 µM), inactives show top-dose activity, negative = inhibition, hits mostly inhibitors; 0.009% of 390,000 active; Pin1 FP peptide displacement, HiFluor488, 10 min; AID 504891, 2011; active = well fitted inhibition curve with a large enough effect in the polarisation, with a control signal flat, not every such curve was filed as active; inconclusive = small, poorly fitted or top-dose-only effect, or effect the other way, or a change in a side signal; inactive = no such curve, though single readings can be large or run the other way; the % refers to the polarisation; also: potency is read from the fitted curve at half-maximal effect
# Target sequence (Q13526 whole entry, looked up): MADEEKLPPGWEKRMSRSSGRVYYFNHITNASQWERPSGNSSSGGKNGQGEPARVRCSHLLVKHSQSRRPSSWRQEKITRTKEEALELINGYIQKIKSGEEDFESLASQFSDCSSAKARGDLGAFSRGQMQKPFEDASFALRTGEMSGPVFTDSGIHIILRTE
# Starred values were filed as active, the others as inactive; ? = inconclusive; · = not tested or not shown; ! = not active in a repeat; [ ] = another dose, or the depositor's remark. The list is not random: actives were taken first. Their share in the collection is about 1.3%. Unless noted, calls follow the shape of the dose curve; as a rule, active = well fitted curve in the direction sought with a large enough effect; inconclusive = small, poorly fitted or top-dose-only effect, or another doubt; inactive = no such curve, though single readings can be large; an effect the other way counts as inactive or inconclusive. % is scaled to controls: 0 for no effect and ±100 for the full control effect.
SMILES,TrxR1 inh,GALK inhibitor,GCN5L2 inh,Giardia killer,TrxR1 substrate,Pin1 inhibitor
O=C(O)/C=C/C(=O)NNC(=O)c1cc(-c2ccccc2)n[nH]1,6.3µM*,-3%,-15%,-28,10%,-11%
O=C(N/N=C/c1ccc([N+](=O)[O-])o1)C1CC1,?,10%,-20%,-85*,-16%,4%
O=S(=O)(NCCc1csc2nc(-c3ccc(Cl)cc3)nn12)c1ccc2c(c1)OCCO2,21%[57.1 µM],·,-4%,·,2%[57.1 µM],54%
FC(F)(F)c1ccc2c(c1)N1CCCC1CN2 (stereo not given),22%[57.1 µM],0%,-2%,-87*,5%[57.1 µM],24%
CC(=O)Nc1ccc(Sc2ccc([N+](=O)[O-])o2)cc1,4.5µM*,·,·,4,-1%,-8%
Cc1ccc(Cl)cc1N1CCN(CCCNC(=O)Cn2ncc3c([nH]c4ccccc43)c2=O)CC1,20%,·,-6%,·,-1%,3%
Cc1ccccc1NC(=O)Cc1nc(COC(=O)c2ccc(NC(N)=O)cc2)cs1,17%,·,-4%,-15,4%,37%
Cc1nc(SCC(=O)N(C)Cc2ccco2)c2c(C)c(C)sc2n1,22µM*,2%,1%,-4,-7%,?
COc1ccc(NC(=O)CSc2ccc(-c3ccco3)nn2)cc1OC,35µM*,-3%,-32%,34,-2%,2%
CN(C)c1cccc(S(=O)(=O)N2CCCN(S(=O)(=O)c3ccc4c(c3)OCCO4)CC2)c1,·,·,·,·,·,19%
Cc1c(C#N)c(NC(=O)CCl)n(Cc2ccc(F)cc2)c1C,?,-2%,-5%,-9,3%,8%
C[n+]1c(/C=C/c2ccc(F)cc2)ccc2ccccc21,?,·,·,·,-13%,·
CCN(CC)C(=O)CSc1nc(-c2ccc(C)cc2)nc2c1Cc1c(CO)cnc(C)c1O2,20µM*,·,1%,·,-5%,?
O=C(c1ccccc1Cl)N(Cc1ccco1)c1ccccn1,8%,·,-7%,·,-1%,0%
O=C(CC1Sc2ncnn2C1=O)Nc1ccccc1 (stereo not given),4.5µM*,-1%,0%,-10,7%,0%
O=C1Cc2cc(S(=O)(=O)N3CCN(c4ccc(C(F)(F)F)cc4)CC3)ccc2N1,·,·,·,·,·,5%[230 µM]
Cc1ccc(CS(=O)(=O)c2ncc(Cl)c(C(=O)Nc3ccc(OC(F)F)cc3)n2)cc1,28µM*,2%,-6%,2,0%,5%
CCOC(=O)C1=C(C)NC(=O)NC1c1ccc([N+](=O)[O-])o1 (stereo not given),-34%,9%,2%,?,-2%,-1%
CCC(=O)Nc1cc2[nH]c(=O)cc(C)c2cc1C,5%,-2%,2%,-2,23%,3%
Cc1ccc(CN(C)C(=O)c2ccc3c(c2)NC(=O)CS3)o1,18µM*,0%,1%,-6,-2%,-1%
S=c1[nH]nc(Cc2sc(-c3ccccc3)nc2-c2ccccc2)o1,-13%[57.1 µM],28µM*,-1%,-29,-7%,-3%
COc1ccc(OC)c(/C=C/c2ccccc2)c1,117%,·,·,·,189%,·
Cc1nn(S(=O)(=O)c2ccc(C(C)C)cc2)c(C)c1S(=O)(=O)N1CCCCC1,5%[57.1 µM],·,3%,·,1%[57.1 µM],1%
CN(C)c1cc(Nc2ccc(O)cc2)c([N+](=O)[O-])c2nonc12,-6%,0%,1%,-5,-5%,-1%
C=C(CN(C)C)C(=O)c1ccc(OC2OC(COC(C)=O)C(OC(C)=O)C(OC(C)=O)C2OC(C)=O)cc1 (stereo not given),2.8µM*,·,·,-18,9%[11.4 µM],?
SMILES,TrxR1 inh,GALK inhibitor,GCN5L2 inh,Giardia killer,TrxR1 substrate,Pin1 inhibitor
O=C(/C=C/c1ccco1)Nc1cc(Cl)ccc1C(=O)O,13µM*,·,-24%,-8,-19%,-4%
CC1=NN=C(c2ccccc2)C(c2c[nH]c3ccccc23)N1O (stereo not given),?,·,-5%,-11,0%,2%
C/C(=N/NS(=O)(=O)c1ccc(C(C)C)cc1)c1ccncc1,14%,1%,-4%,-2,1%,-12%
CC1CCc2nc3ncn(Cc4ccccc4F)c(=O)c3cc2C1 (stereo not given),20%[57.1 µM],·,-6%,·,3%[57.1 µM],18%
CCOc1cc(N2CCOCC2)c(OCC)cc1NC(=O)Cc1ccccc1OC,4%[57.1 µM],0%,28µM*,22,4%[57.1 µM],2%
C(=C1c2ccccc2Oc2ccccc21)c1ccccc1,16%[0.0914 µM],·,·,·,8%[0.0914 µM],·
C=C1C(=O)OC2C1CC/C(C)=C/CCC1(C)OC21 (stereo not given),·,·,-14%,·,·,·
N#C/C(=C\c1ccc(N2CCOCC2)o1)C(=O)NC1CCCCC1,?,3%,-5%,-8,-22%,?
O=C(Nc1ccc2oc(-c3cccnc3)nc2c1)c1ccc(Br)o1,45µM*,-2%,-13%,-13,10%,16%
Cc1cn(C)c(CC(=O)Nc2ccc(F)cc2Cl)c1C(=O)O,16%[57.1 µM],·,-1%,·,2%[57.1 µM],-4%
